# Screening data deposited in PubChem by The Scripps Research Institute Molecular Screening Center.
# bovine MsrA act: bovine MsrA enzyme activators, primary screen, biochemical, absorbance, HTS; Methionine sulfoxide reductase A (Bos taurus); purified bovine MsrA, absorbance read-out; activation, % at 10.6 µM; actives 0.3% (n = 360,000); in the data active = activation above about 7.5%
# MsrA inhibitor: bovine MsrA enzyme inhibitors, primary screen, biochemical, absorbance, HTS; Methionine sulfoxide reductase A (Bos taurus); purified bovine MsrA, absorbance read-out; inhibition, % at 15.5 µM; actives 0.75% (n = 360,000); AID 651718, 2012; in the data active = inhibition above about 4.5%
# proKLK7 act: proKLK7 zymogen activators, primary screen, biochemical, fluorescence intensity; purified proKLK7, EDANS-DABCYL substrate fluorescence; 100% is mature enzyme control, 0% vehicle; AID 652039, 2013; actives 0.9% (n = 370,000); Kallikrein-7 (Homo sapiens), P49862; activation, % at 7 µM;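 active = activation above the mean of all tested compounds plus 3 SD, computed per campaign excluding outliers beyond control limits, cut at about 13% in these data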
# Target sequence (P49862 whole entry, looked up): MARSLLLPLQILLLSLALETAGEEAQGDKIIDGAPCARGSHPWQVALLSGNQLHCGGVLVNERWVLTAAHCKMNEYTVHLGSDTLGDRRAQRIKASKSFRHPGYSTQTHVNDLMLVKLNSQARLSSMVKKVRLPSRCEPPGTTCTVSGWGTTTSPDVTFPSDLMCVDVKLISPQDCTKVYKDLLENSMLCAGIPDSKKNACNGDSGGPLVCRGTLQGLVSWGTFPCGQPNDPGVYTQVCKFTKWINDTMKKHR
# SMARCA2 act: SMARCA2 (BRM) function activators, primary screen, cell-based, luminescence, high throughput. MG213 cells, MMTV-luciferase reporter, dexamethasone, overnight. activation, % at 9.1 µM. actives 1% (n = 370,000). AID 652017, 2013; in the data active = activation above about 7.8%
# proKLK7 act conf: proKLK7 zymogen activators, confirmation, biochemical, fluorescence intensity, triplicate. actives 68% (n = 3,200). activation, % at 7 µM. purified proKLK7, EDANS-DABCYL substrate fluorescence; scaled: vehicle 0, mature enzyme 100. shares compounds with proKLK7 act. AID 686949, 2013;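 active = activation, as change over the incubation, above the mean of all tested compounds plus 3 SD, cut at about 13% in these data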
# EDANS-DABCYL int: EDANS-DABCYL substrate optical interference, artefact control for kallikrein-7 zymogen activator project, biochemical, fluorescence intensity, high throughput | shares compounds with proKLK7 act | no enzyme, 4 h; solvent 0%, active enzyme control 100% | activation, % at 7 µM | actives 80% (n = 3,200) | AID 686952, 2013;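 active = activation above the all-compound mean plus 3 SD, ignoring values outside control-based bounds, cut at about 4.8% in these data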;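 also: value is the 4 h activation minus the activation read at time zero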
# Numbers stand for hits; . = inactive; / = not tested or not shown. This is a sample that favours compounds with a hit; in the whole collection about 2.8% have one here.
SMILES,bovine MsrA act,MsrA inhibitor,proKLK7 act,SMARCA2 act,proKLK7 act conf,EDANS-DABCYL int
CC1(C)CC(=O)C(C=Nc2ccc(N)cc2)=C(O)C1,.,.,.,.,/,/
COc1ccc(N2CCN(CCCNC(=O)COc3ccc(F)cc3)CC2)cc1,/,/,.,.,/,/
COc1cccc(C(=O)NCC(=O)NCc2cc(=O)n(C)c(=O)n2C)c1OC,.,.,.,.,/,/
Cc1cc(=O)oc2ccc(OCc3ccccc3)cc12,.,.,.,.,/,/
CCOC(=O)CNC(=O)N(C)[C@H]1C[C@H]2c3[nH]c4ccccc4c3CCN2C(=O)[C@H]1[C@H](C)O,.,.,73,.,.,9.8
CC(=O)c1cc(-c2cccc(CO)c2)c(=O)n2c1CCC2,/,/,.,.,/,/
CC(=O)N1CCN(C(=O)c2cccc(S(=O)(=O)N3CCN(c4ccccc4)CC3)c2)CC1,.,.,.,.,/,/
O=C(c1cccc(OCc2ccccc2)c1)N1CCOCC1,.,/,/,/,/,/
N#Cc1c(C(F)(F)F)cc(C2CC2)[nH]c1=O,.,.,18,.,16,23
CCN(C(=O)c1cc2c(=O)n3ccccc3nc2s1)C1CCCCC1,.,.,.,.,/,/
COc1ccc(-c2coc3cc(OC(C)=O)ccc3c2=S)cc1,.,.,51,.,93,77
O=C(NCCCN1CCOCC1)c1ccc2c(c1)N(Cc1ccccc1)CCS2,.,.,.,.,/,/
COc1cc(C)ccc1S(=O)(=O)NC(=O)C1(C)CCN1C(=O)Cc1ccc(Cl)cc1Cl (stereo not given),.,.,.,.,/,/
CC[C@]12c3[nH]c4cc(-c5ccco5)ccc4c3CCN1C(=O)[C@@H](CC(=O)NCc1ccc(OC)c(OC)c1)C[C@@H]2C(=O)N1CCN(C(=O)C2CC2)CC1,.,.,122,.,72,84
COc1ccc(/C=C(/C#N)C(=O)Nc2cccc(C)c2C)cc1C(=O)O,.,.,.,.,/,/
O=C(Oc1ccc2ccc(=O)oc2c1)c1ccco1,.,.,180,.,705,729
Cn1c(NCCO)nc2c(c1=O)C1(CCCCC1)Cc1ccccc1-2,.,.,.,.,/,/
CCOC(=O)C1=C(CSc2nc(-c3ccncc3)ccc2C#N)OC(N)=C(C#N)C1c1ccc(OC)cc1 (stereo not given),.,.,25.8,.,66.9,65.7
Cc1cc(Br)cn2c(Cc3ccsc3)c(-c3ccc(Cl)cc3)nc12,.,/,/,/,/,/
COc1ccc(O)c(C(=O)CC(=O)c2ccncc2)c1,.,.,14,.,282,290
O=C(Nc1nnc(SCc2ccccc2)s1)c1cccs1,.,.,.,.,/,/
O=C1c2[nH]c3ccccc3c2CC1N1C(=O)c2ccccc2C1=O (stereo not given),.,.,29.8,.,18.5,17.7
Cc1cccc(Nc2nc(C)cc(C)c2C#N)c1,.,.,.,.,/,/
O=C(CN1CCCC1)Nc1ccc(-c2nc3cc(NC(=O)CN4CCCC4)ccc3o2)cc1,.,.,58,.,.,.
COc1ccc(-c2c(C)c3ccc(O)cc3oc2=O)cc1,.,.,82.4,.,72.6,83.0
SMILES,bovine MsrA act,MsrA inhibitor,proKLK7 act,SMARCA2 act,proKLK7 act conf,EDANS-DABCYL int
COC(=O)C1=CNC=C(C(=O)OC)C1c1ccccc1Cl,.,.,66,.,65,75
COC(=O)[C@@]12CCCCC3=C1N(CCC3)C(=O)[C@H]2CC(=O)N1CCN(C(=O)c2ccco2)CC1,/,/,.,.,/,/
O=C(CC(SCCO)c1ccc2c(c1)OCO2)c1cccs1 (stereo not given),.,.,14,.,26,27
NS(=O)(=O)c1ccc(CCNC(=O)COC(=O)/C=C/c2cc(Br)ccc2F)cc1,.,.,.,.,/,/
Nc1ccc(/C=C/c2ccc3ncccc3c2)cc1,.,.,.,.,/,/
CCCCOc1ccc(N2C(=O)CC(N(O)c3ccccc3)C2=O)cc1 (stereo not given),.,.,33,.,36,33
CNc1cncc(-c2cccc(C(=O)N(C)C)c2)n1,.,.,51,.,60,63
Cc1ccc(C2C3=C(CC(C)(C)CC3=O)N(CCN3CCOCC3)C3=C2C(=O)CC(C)(C)C3)cc1,.,.,16.9,.,.,10.2
NNC(=O)c1cccc(COc2ccc(Br)cc2)c1,.,.,.,.,/,/
COCCNc1oc(-c2ccc(Cl)cc2)nc1C#N,.,.,22.3,.,12.8,12.1
O=C(O)c1cc(-c2ccc(Cl)s2)nc2ccccc12,.,.,47.4,.,36.3,41.5
O=C(COc1ccc(S(=O)(=O)N2CCCCC2)cc1Cl)N1CCOCC1,.,.,.,.,/,/
CN1CC=C2C(C#N)=C(N)C(C#N)(C#N)C(Cc3ccccc3)C2C1 (stereo not given),.,.,24,.,.,9.3
O=C(NCc1cc(Cl)cc(Cl)c1)c1ccc2nc(COCCO)[nH]c2c1,.,.,.,.,/,/
COc1ccccc1N1C(=O)C2C(C(=O)c3ccccc3)=NN(c3ccc(Br)cc3)C2C1=O (stereo not given),.,.,18,.,.,.
CN(C)CCCNC(=O)c1cccc(-c2cnc3cccnn23)c1,.,.,54,.,60,62
COc1ccc(C2C3=C(CCCC3=O)Nc3nc(C(F)(F)F)nn32)c(OC)c1OC (stereo not given),.,.,23,.,38,36
CCN(CC)CCCNc1cc(C(F)(F)F)c(C#N)c2nc3ccccc3n12,.,.,53,.,.,.
CC1(C)CC(Cc2ccccc2C(F)(F)F)N(C(=O)OC(C)(C)C)C1 (stereo not given),/,.,.,.,/,/
CN(C)C(=O)c1cccc(-c2cnc3cccnn23)c1,.,.,45,.,59,59
Cc1cc(=O)oc2c(CN3CCCC3)c(O)ccc12,.,.,45,.,76,75
CCOc1ccc(-c2cc(C(=O)NCCCN3CCN(CC)CC3)c3ccccc3n2)cc1,.,4.6,56.9,.,.,.
COc1ccc(C2CC(=O)C(c3ccc([N+](=O)[O-])cc3)=CN2Cc2ccccc2)cc1 (stereo not given),/,.,.,.,/,/
Cc1c(Cc2ccccc2)c(=O)oc2c(CN(C)C)c(O)c(Cl)cc12,.,.,48.4,.,67.9,67.3
N#Cc1nc(-c2ccc(F)cc2)oc1NCCN1CCOCC1,.,.,.,.,/,/
Cc1ccc(OCc2nnc(SCC(=O)Nc3ccccc3-c3ccccc3)n2Cc2ccco2)cc1,/,/,.,.,/,/
COc1ccc(-c2cc(C(=O)N3CCOCC3)c3cc(C)ccc3n2)cc1,.,.,64.5,.,15.1,21.4
CCCOC(=O)c1ccc(Oc2coc3c(CN(CC)CC)c(O)ccc3c2=O)cc1,.,.,59.7,.,.,47.6
Oc1cnc2ccccc2c1CN1CCOCC1,.,.,15,.,.,6.9
